In PubChem BioAssay (Tox21):
Results filed as inconclusive are left out. Activity calls are given as the source filed them. Unless noted, the call rests on the fitted dose curve; in most records, active means well fitted curve in the direction sought with a large enough effect in the repeat runs; inconclusive means weak or mixed curves; inactive means no such curve, though single readings can be large; an effect the other way counts as inactive or inconclusive.

How the values were obtained:
[1] = biological target: Thyrotropin receptor (Homo sapiens) (UniProt P16473); test: qHTS assay to identify small molecule antagonists of the thyroid stimulating hormone receptor (TSHR) signaling pathway (AID 1259385; calls by dose curve; further: nearly all actives have a fitted effect of over 20% in size)
In short: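 TSHR-HEK293 cells were plated and held 18 h at 37C/5% CO2, then given compound plus Ro20-1724 and stimulated with TSH at 1.5 ng/mL final. After 30 min at room temperature, cAMP was detected with cAMP-d2/anti-cAMP-cryptate (1 h) by fluorescence.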

[2] = qHTS assay to identify small molecule agonists of the estrogen receptor alpha (ER-alpha) signaling pathway in the presence of an antagonist - cell viability counter screen (AID 1259386);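 further: series mostly up to about 92 µM; cells exposed to compounds for 22 h at 37 °C before the viability read; nearly all actives have a fitted effect of over 30% in size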
In short: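 The test measures whether compounds kill ER-alpha reporter cells (VM7Luc4E2) under antagonist co-treatment (ICI-182,780, 10.0nM). Fluorescence from CellTiter-Fluor is read after a 22hr exposure.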

[3] = biological target: Progesterone receptor (Homo sapiens) (UniProt P06401); test: qHTS assay to identify small molecule agonists of the progesterone receptor (PR) signaling pathway (AID 1346784; calls by dose curve; further: nearly all actives have a fitted effect of over 30% in size)
In short: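 Fluorescence from LiveBLAzer B/G FRET substrate cleavage (2 hr, RT) reported PR activation in PR-UAS-bla HEK 293T cells treated 16 hr at 37C/5% CO2 with compounds; medium contained 2% charcoal-stripped FBS.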

[4] = biological target: Progesterone receptor (Homo sapiens) (UniProt P06401); test: qHTS assay to identify small molecule antagonists of the progesterone receptor (PR) signaling pathway (AID 1346795; active means well fitted inhibition curve with a large enough effect in the signal ratio in the repeat runs, not every such curve was filed as active; the % refers to the signal ratio; further: potency means the concentration at half of the fitted maximal effect)
In short: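 Fluorescence intensity measured 2 hr after adding beta-lactamase FRET substrate to PR-UAS-bla HEK293T cells that had been co-treated 16 hr with compound and 1 nM R5020 (final concentration) in 2% charcoal-stripped FBS.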

[5] = qHTS assay to identify small molecule antagonists of the progesterone receptor (PR) signaling pathway - cell viability counter screen (AID 1346798); further: series mostly up to about 92 µM; nearly all actives have a fitted effect of over 50% in size
In short: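 CellTiter-Glo luminescence; PR-UAS-bla HEK293T, 3,000 cells/well; compound + R5020, 16 hr, 37C/5% CO2; 30 min RT before read.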

[6] = qHTS assay to identify small molecule agonists of the progesterone receptor (PR) signaling pathway - cell viability counter screen (AID 1346799; calls by dose curve; further: nearly all actives have a fitted effect of over 45% in size)
In short: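 In parallel with the beta-lactamase readout, cytotoxicity toward PR-UAS-bla HEK293T cells was measured by CellTiter-Glo luminescence following 16 hr compound incubation in 2% charcoal-stripped FBS medium.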

[7] = qHTS assay to identify small molecule antagonists of the TGF-beta/Smad signaling pathway - cell viability counter screen (AID 1346824); further: nearly all actives have a fitted effect of over 50% in size
In short: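 SBE-bla HEK 293T cells were plated overnight at 37 C, then given compounds in DMSO plus TGF-beta1 (added as 0.25 ng/mL solution) for 5 hr. After the bla read, CellTiter-Glo was added to the same wells and luminescence read after 30 min at room temperature.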

[8] = qHTS assay to identify small molecule agonists of the TGF-beta/Smad signaling pathway - cell viability counter screen (AID 1346829); further: top concentration of the series differs between compounds; nearly all actives have a fitted effect of over 45% in size
In short: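 Tox21 qHTS format: SBE-bla HEK 293T cells treated with DMSO-dissolved compounds for 5 hr; CellTiter-Glo luminescence after 30 min at room temperature.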

[9] = qHTS assay to identify small molecule agonists of the TGF-beta/Smad signaling pathway (AID 1346859; active means well fitted activation curve with a large enough effect in the signal ratio in the repeat runs, not every such curve was filed as active; the % refers to the signal ratio; further: series mostly up to about 77 µM)
In short: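 After overnight seeding, SBE-bla HEK 293T cells are dosed with compounds in DMSO and kept 5 hr at 37 C, 5% CO2. LiveBLAzer-type FRET substrate is then applied for 2 hr at room temperature.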

[10] = biological target: Thyrotropin-releasing hormone receptor (Homo sapiens) (UniProt P34981); test: qHTS assay to identify small molecule antagonists of the thyrotropin-releasing hormone receptor (TRHR) signaling pathway (AID 1346877; active means well fitted inhibition curve with a large enough effect in the repeat runs, not every such curve was filed as active; further: series mostly up to about 51 µM)
In short: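 Overnight-plated (18 h, 37 °C) HEK293 cells expressing TRHR were dye-loaded 2 h, treated with compound, then stimulated with TRH at 1 nM final. Fluorescence intensity was captured every second for 3 min.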

[11] = biological target: Thyrotropin-releasing hormone receptor (Homo sapiens) (UniProt P34981); test: qHTS assay to identify small molecule agonists of the thyrotropin-releasing hormone receptor (TRHR) signaling pathway (AID 1346891; calls by dose curve;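 further: HEK293 cells expressing TRHR with calcium dye readout; series mostly up to about 58 µM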)
In short: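 Compounds were tested as agonists at 15 concentrations, in triplicate, on TRHR-Hek293 cells; calcium-sensitive dye fluorescence was recorded for 3 min following addition.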

[12] = Human pregnane X receptor (PXR) small molecule agonists, qHTS cell viability counter screen (AID 1346977); further: nearly all actives have a fitted effect of over 50% in size
In short: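 Viability counter screen: CellTiter-Fluor signal in PXR-Luc HepG2 cells, 24hr compound exposure, 37C, 5% CO2.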

[13] = Caspase-3/7 induction in HepG2 cells by small molecules, qHTS assay (AID 1346978); further: nearly all actives have a fitted effect of over 15% in size
In short: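 Wild-type HepG2 cells (2,000/well) were settled 5 h at 37 C, 5% CO2, then exposed to compounds in DMSO for 17 h. Caspase-3/7 activity was read by luminescence 30 min after adding Caspase-Glo 3/7 reagent at room temperature.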

[14] = Caspase-3/7 induction in CHO-K1 cells by small molecules, qHTS cell viability counter screen (AID 1346979); further: nearly all actives have a fitted effect of over 35% in size
In short: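 Viability readout by fluorescence (CellTiter-Fluor) on wild-type CHO-K1 cells exposed for 16hr at 37C and 5% CO2 to compounds delivered in DMSO; reagent incubated 1hr before reading.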

[15] = Caspase-3/7 induction in CHO-K1 cells by small molecules, qHTS assay (AID 1346980); further: nearly all actives have a fitted effect of over 15% in size
In short: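 Wild-type cells were seeded at 1,500 per well and settled 5 hr at 37 C, 5% CO2, then exposed to DMSO-dissolved compounds for 17 hr. Caspase-Glo 3/7 reagent was added, and luminescence was read after 30min at room temperature.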

[16] = Caspase-3/7 induction in HepG2 cells by small molecules, qHTS cell viability counter screen (AID 1346981); further: series mostly up to about 92 µM; nearly all actives have a fitted effect of over 30% in size
In short: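 Treatment of HepG2 cells with DMSO-delivered compounds ran 16 hr at 37 C following a 5-hr pre-incubation of 2,000 cells/well. CellTiter-Fluor fluorescence, read after 1 hr, served as the viability measure in a qHTS format.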

[17] = biological target: Nuclear receptor subfamily 1 group I member 2 (Homo sapiens) (UniProt O75469); test: Human pregnane X receptor (PXR) small molecule agonists, qHTS assay (AID 1346982); further: nearly all actives have a fitted effect of over 35% in size; further: potency means the concentration at half of the fitted maximal effect
In short: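 Stable HepG2 line reporting PXR-mediated CYP3A4 expression via luciferase. Treatment: 24 hr with compounds in DMSO at 37 C. Detection: ONE-Glo luminescence.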

[18] = biological target: Nuclear receptor subfamily 1 group I member 2 (Rattus norvegicus) (UniProt Q9R1A7); test: Rat pregnane X receptor (rPXR) activation by small molecules, qHTS assay (AID 1346983); conditions: rPXR luciferase reporter cells, One-Glo luminescence, 24 h; stronger effect = higher value; further: nearly all actives have a fitted effect of over 20% in size
In short: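 Cell-based rPXR luciferase reporter assay, 2,000 cells per well, rested 5hr at 37 C before compound addition in DMSO, then 24 hr at 37 C. One-Glo reagent was added and luminescence read after 30 min at room temperature.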

[19] = biological target: Nuclear receptor subfamily 1 group I member 2 (Homo sapiens) (UniProt O75469); test: CYP3A4 induction through human pregnane X receptor (PXR) by small molecules, qHTS assay (AID 1346984); further: nearly all actives have a fitted effect of over 40% in size; further: potency means the concentration at half of the fitted maximal effect
In short: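 After 24 h at 37C with compound, DPX-2 cells (HepG2, co-transfected PXR response element and CYP3A4 promoter-luciferase) got 3uM final P450-Glo Luciferin-IPA for 3 h; One-Glo luminescence followed.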

[20] = biological target: Nuclear receptor subfamily 1 group I member 2 (Homo sapiens) (UniProt O75469); test: Human pregnane X receptor (PXR) activation by small molecules, qHTS assay (AID 1346985); further: nearly all actives have a fitted effect of over 40% in size
In short: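 DPX-2 cells (HepG2 co-transfected with a PXR response element and a CYP3A4-promoter luciferase construct) were seeded at 2,000 per well, rested 5 hr at 37C, then exposed to DMSO-dissolved compounds for 24 hr. Activation was read as luciferase luminescence.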
On the % scale 0 is the no-effect control and ±100 the full control effect.

Sequence of Thyrotropin receptor (Homo sapiens) (P16473 whole entry, looked up): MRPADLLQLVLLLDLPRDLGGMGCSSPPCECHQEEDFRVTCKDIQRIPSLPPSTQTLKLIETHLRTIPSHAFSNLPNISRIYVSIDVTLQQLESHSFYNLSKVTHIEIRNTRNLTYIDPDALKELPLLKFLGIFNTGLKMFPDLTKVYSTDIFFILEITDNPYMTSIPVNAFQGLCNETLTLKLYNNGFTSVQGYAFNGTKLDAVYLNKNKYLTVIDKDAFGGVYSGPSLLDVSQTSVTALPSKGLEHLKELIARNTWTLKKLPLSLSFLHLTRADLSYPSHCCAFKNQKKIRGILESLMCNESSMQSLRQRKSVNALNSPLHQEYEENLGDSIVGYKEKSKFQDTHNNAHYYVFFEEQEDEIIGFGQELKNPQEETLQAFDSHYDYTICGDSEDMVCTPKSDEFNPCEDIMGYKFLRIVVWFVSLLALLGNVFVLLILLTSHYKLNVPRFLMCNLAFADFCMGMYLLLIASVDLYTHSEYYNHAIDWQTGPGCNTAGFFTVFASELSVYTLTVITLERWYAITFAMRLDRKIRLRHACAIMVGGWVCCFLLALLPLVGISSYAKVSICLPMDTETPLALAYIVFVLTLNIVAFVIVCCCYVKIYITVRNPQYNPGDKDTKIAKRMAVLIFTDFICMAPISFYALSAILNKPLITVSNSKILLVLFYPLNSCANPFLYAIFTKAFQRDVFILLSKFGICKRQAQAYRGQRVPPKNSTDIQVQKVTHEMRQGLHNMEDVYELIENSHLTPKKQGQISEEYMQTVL
Sequence of Nuclear receptor subfamily 1 group I member 2 (Homo sapiens) (O75469 whole entry, looked up): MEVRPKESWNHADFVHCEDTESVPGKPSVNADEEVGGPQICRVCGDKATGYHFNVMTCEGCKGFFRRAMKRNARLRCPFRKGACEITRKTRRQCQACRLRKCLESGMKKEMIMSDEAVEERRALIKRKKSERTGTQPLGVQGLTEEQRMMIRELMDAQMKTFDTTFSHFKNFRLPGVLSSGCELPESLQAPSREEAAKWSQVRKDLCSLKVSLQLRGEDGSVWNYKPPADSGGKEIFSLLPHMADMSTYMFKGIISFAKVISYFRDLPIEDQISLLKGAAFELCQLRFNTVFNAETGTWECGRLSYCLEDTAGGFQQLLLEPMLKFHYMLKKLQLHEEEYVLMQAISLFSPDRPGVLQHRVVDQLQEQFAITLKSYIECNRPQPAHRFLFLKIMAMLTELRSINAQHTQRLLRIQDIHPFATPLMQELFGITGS
Sequence of Thyrotropin-releasing hormone receptor (Homo sapiens) (P34981 whole entry, looked up): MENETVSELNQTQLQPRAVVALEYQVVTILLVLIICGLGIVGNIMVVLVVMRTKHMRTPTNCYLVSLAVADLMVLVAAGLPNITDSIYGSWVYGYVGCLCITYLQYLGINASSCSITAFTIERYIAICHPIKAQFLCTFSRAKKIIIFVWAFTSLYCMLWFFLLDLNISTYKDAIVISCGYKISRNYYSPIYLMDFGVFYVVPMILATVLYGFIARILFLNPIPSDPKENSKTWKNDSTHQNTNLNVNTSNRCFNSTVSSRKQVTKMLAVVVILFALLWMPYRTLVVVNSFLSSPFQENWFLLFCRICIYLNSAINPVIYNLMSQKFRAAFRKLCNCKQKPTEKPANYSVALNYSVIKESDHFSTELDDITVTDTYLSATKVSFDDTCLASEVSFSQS
Sequence of Progesterone receptor (Homo sapiens) (P06401 whole entry, looked up): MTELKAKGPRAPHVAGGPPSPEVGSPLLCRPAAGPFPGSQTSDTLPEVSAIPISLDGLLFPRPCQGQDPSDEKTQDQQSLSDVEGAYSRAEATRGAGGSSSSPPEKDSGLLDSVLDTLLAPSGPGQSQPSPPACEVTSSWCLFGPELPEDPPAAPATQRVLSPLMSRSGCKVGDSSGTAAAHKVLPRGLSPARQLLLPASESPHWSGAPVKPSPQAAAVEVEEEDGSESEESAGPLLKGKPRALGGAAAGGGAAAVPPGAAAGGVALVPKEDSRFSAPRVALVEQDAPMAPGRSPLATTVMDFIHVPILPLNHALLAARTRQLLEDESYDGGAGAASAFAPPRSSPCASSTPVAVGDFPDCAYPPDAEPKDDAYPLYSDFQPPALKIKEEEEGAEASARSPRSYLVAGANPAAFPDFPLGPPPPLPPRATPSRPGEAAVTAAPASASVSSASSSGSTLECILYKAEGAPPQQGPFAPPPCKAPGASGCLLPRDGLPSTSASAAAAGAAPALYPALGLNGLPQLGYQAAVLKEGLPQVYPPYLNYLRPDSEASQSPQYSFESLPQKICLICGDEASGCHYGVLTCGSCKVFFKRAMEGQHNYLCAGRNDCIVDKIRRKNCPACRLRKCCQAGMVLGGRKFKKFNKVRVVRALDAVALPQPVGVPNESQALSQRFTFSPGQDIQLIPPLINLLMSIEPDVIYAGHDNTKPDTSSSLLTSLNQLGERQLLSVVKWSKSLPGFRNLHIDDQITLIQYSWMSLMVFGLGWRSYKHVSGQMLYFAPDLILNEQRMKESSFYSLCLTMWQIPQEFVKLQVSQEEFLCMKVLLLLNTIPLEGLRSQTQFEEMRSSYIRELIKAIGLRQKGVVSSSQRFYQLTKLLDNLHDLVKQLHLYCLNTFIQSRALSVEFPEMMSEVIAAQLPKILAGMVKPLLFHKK
Sequence of Nuclear receptor subfamily 1 group I member 2 (Rattus norvegicus) (Q9R1A7 whole entry, looked up): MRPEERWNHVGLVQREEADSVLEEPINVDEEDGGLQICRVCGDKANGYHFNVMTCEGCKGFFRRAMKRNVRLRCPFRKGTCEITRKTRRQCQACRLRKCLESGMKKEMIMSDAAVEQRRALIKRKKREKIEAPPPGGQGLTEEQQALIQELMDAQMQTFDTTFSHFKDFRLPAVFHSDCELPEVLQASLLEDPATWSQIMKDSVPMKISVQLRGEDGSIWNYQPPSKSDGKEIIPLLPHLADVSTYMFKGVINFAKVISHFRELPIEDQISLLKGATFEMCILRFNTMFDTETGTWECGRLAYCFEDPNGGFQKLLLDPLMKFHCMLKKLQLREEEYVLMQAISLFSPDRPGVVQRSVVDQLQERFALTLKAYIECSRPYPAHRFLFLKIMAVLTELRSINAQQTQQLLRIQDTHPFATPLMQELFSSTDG

C=CCCCCCCCCC(=O)O
inactive: outcome [1] | Potency [2] | Potency [3] | Potency [4] | outcome [5] | outcome [6] | outcome [7] | outcome [8] | outcome [9] | outcome [10] | outcome [11] | Potency [12] | Potency [13] | Potency [14] | outcome [15] | Potency [16] | Potency [17] | max activation [18] -1.23% | Potency [19] | outcome [20]

CC(C)(C)c1cc(Cc2cc(C(C)(C)C)c(O)c(C(C)(C)C)c2)cc(C(C)(C)C)c1O
inactive: outcome [1] | Potency [2] | Potency [3] | Potency [4] | outcome [5] | outcome [6] | outcome [7] | outcome [9] | outcome [10] | outcome [11] | Potency [12] | Potency [13] | Potency [14] | outcome [15] | Potency [16] | Potency [17]

CCOCCOCCOCCO
inactive: outcome [1] | Potency [2] | Potency [3] | Potency [4] | outcome [5] | outcome [6] | outcome [7] | outcome [8] | outcome [10] | outcome [11] | Potency [12] | Potency [13] | Potency [14] | outcome [15] | Potency [16] | Potency [17]

O=C1C(c2[nH]c3ccccc3c2O)=Nc2ccccc21
inactive: outcome [1] | Potency [2] | Potency [3] | Potency [4] | outcome [5] | outcome [6] | outcome [7] | outcome [8] | outcome [9] | outcome [10] | outcome [11] | Potency [12] | Potency [13] | Potency [14] | outcome [15] | Potency [16] | Potency [17] | max activation [18] 3.64% | outcome [20]
active: Potency [19] 0.891 µM

CC(C)CC(C)O (configuration not stated)
inactive: outcome [1] | Potency [2] | Potency [3] | Potency [4] | outcome [5] | outcome [6] | outcome [7] | outcome [8] | outcome [9] | Potency [12] | Potency [13] | Potency [14] | outcome [15] | Potency [16] | Potency [17]

CC(CCl)OP(=O)(OC(C)CCl)OC(C)CCl (configuration not stated)
active: Potency [4] 54.6 µM | Potency [17] 36.3 µM
inactive: outcome [1] | Potency [2] | Potency [3] | outcome [5] | outcome [6] | outcome [7] | outcome [8] | outcome [10] | outcome [11] | Potency [12] | Potency [13] | Potency [14] | outcome [15] | Potency [16]

O=C(O)/C=C/C(=O)O
inactive: outcome [1] | Potency [2] | Potency [3] | Potency [4] | outcome [5] | outcome [6] | outcome [7] | outcome [10] | outcome [11] | Potency [12] | Potency [13] | Potency [14] | outcome [15] | Potency [16]
